Bioassay records as filed in PubChem BioAssay.
This excerpt belongs to a sample that is enriched for hits.
STK33 kin inh – human STK33 kinase inhibition; 27,000 tested, 0.44% active; Q9BYT3; inhibition, % at 12.5 µM; ADP-Glo luminescence, MBP substrate; in the data active = inhibition above about 20%
Target sequence (Q9BYT3 whole entry, looked up): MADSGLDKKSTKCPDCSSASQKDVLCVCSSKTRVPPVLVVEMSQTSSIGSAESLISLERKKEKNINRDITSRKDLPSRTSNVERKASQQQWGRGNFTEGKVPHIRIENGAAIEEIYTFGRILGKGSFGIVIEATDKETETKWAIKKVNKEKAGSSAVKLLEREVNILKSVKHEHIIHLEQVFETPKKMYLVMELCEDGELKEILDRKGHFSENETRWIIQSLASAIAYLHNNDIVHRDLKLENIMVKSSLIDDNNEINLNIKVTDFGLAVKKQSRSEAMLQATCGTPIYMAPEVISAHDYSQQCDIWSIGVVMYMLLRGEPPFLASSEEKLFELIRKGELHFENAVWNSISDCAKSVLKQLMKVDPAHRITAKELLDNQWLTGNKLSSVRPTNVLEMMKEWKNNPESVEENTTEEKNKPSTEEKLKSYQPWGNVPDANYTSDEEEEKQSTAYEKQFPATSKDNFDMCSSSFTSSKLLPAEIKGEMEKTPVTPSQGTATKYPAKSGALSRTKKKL
PD-1 reverse act – activators reversing PD-1 mediated T-cell inhibition; primary human CD4 T cells, PD-L1 beads, CellTiter-Glo 96 h; activation, % (no concentration beside the values); 29,000 tested, under 10 active; call rule not given here;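 note: 0% = median vehicle wells and 100% = positive control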
NOMO-1 viab – STK33 inhibitor candidate reducing NOMO-1 cell viability; NOMO-1 AML viability, CellTiter-Glo luminescence, 72 h; inhibition, % (no concentration beside the values); 37,000 tested, 7.5% active; AID 2330; in the data active = inhibition above about 80%
* = called active by the depositor; / = no result shown.

SMILES | STK33 kin inh | PD-1 reverse act | NOMO-1 viab
Cc1cc(C)c(C#N)c(SCC(=O)c2cc3ccccc3oc2=O)n1 | 2.9 | / | 8.3
CC1OC(OC2CCC3(C)C(CCC4(C)C3CC=C3C5CC(C)(C)CCC5(C(=O)OC5OC(CO)C(OC6OCC(OC7OC(CO)C(O)C(O)C7O)C(OC7OCC(O)C(O)C7O)C6O)C(O)C5O)CCC34C)C2(C)C)C(O)C(O)C1OC1OCC(O)C(O)C1O (stereo unspecified) | -1.5 | -0.6 | 0.4
Cc1cc([N+](=O)[O-])ccc1NC(=O)CSc1nnc(-c2ccccc2)o1 | 3.9 | 0.4 | -8.2
CC1CCC2C(C)(C)C(=O)CC[C@]2(C)C12Cc1c(O)cc3c(c1O2)CN(C(CCC(=O)O)C(=O)O)C3=O (stereo partly specified) | 4.7 | 0.9 | 0.9
COc1cc(O)c2c(c1)O[C@H](c1ccc(O)c(O)c1)[C@@H](O)C2=O | 5.9 | / | /
CCCS(=O)(=O)/C(C#N)=C/c1sccc1Oc1ccccc1 | / | 0.0 | 8.1
O=C(O)CC(Cc1ccc(Cl)cc1)C(=O)Nc1ccccc1I (stereo unspecified) | -1.4 | 3.3 | 13.2
C[C@@H]1CN([C@@H](C)CO)C(=O)c2cccc(NC(=O)c3ccc(-c4nccs4)cc3)c2O[C@H]1CN(C)Cc1ccc2c(c1)OCO2 | / | -4.0 | 103.0*
O=C(c1ccccc1)c1ccc2nc(-c3cccc(NC(=O)C4CCCO4)c3)[nH]c2c1 (stereo unspecified) | 7.3 | -0.2 | 100.1*
C[C@H]1CN([C@@H](C)CO)C(=O)c2cc(NS(=O)(=O)c3ccccc3)ccc2O[C@H]1CN(C)Cc1ccc(Cl)c(Cl)c1 | 3.0 | -8.0 | 73.5
Cc1cc2ncc(-c3ccccc3)nc2cc1C | 2.9 | 3.1 | 19.5
N#C/C(=C\c1ccc(O)c(O)c1)C(=O)NCCCc1ccccc1 | 3.1 | -1.6 | 92.3*
CC1(C)Cc2nc(-c3ccccc3)nc(SCC(=O)Nc3ccc(Br)cc3)c2CO1 | 1.4 | -13.1 | 101.3*
C[C@@H]1CN([C@@H](C)CO)C(=O)c2cccc(NC(=O)CCCCCC(=O)Nc3ccccc3N)c2O[C@@H]1CN(C)Cc1ccc(C(F)(F)F)cc1 | / | 1.6 | 118.8*
O=C(CSc1nnc(-c2cccc([N+](=O)[O-])c2)n1-c1ccccc1)c1ccc(Br)cc1 | 0.9 | -3.4 | 2.0
CCOC(=O)c1c(NC(=O)CSc2nccc(C)n2)sc(C)c1C | -1.1 | -3.5 | 18.3
Cc1ccccc1-c1nc(S(=O)(=O)c2ccc(Cl)cc2)c(NCC2CCCO2)o1 (stereo unspecified) | 2.1 | -1.4 | 28.0
C[C@H](CO)N1C[C@H](C)[C@H](CN(C)Cc2ccc(Oc3ccccc3)cc2)Oc2ccc(NC(=O)CCCN(C)C)cc2CC1=O | -3.5 | / | 10.9
C[C@@H]1CCCCO[C@H](CN(C)S(=O)(=O)c2ccc(Cl)cc2)[C@@H](C)CN([C@H](C)CO)C(=O)c2cc(NS(=O)(=O)c3ccc(Cl)cc3)ccc2O1 | 1.3 | / | 19.9
O=C(Nc1nc(-c2ccccc2)cs1)C12CC3CC(CC(C3)C1)C2 | / | -0.1 | 108.3*
COc1ccc2c(c1OC)C(=O)O[C@@H]2[C@H]1c2c(cc3c(c2OC)OCO3)CCN1C | 0.0 | 1.1 | 31.5
Cc1ccc([N+](=O)[O-])cc1NC(=O)CN(C)S(=O)(=O)c1cc(Cl)ccc1Cl | -8.4 | 0.3 | 14.9
CC(=O)c1ccccc1OC(=O)CCN1C(=O)C2C3c4ccccc4C(c4ccccc43)C2C1=O (stereo unspecified) | -1.1 | / | 15.8
COc1cc2c(cc1O)C(C1CC1)N(C)CC2 (stereo unspecified) | -6.9 | / | /
Cc1ccc(S(=O)(=O)N(CC(=O)O)c2ccc(C)c(C)c2)cc1 | -3.3 | 2.3 | 14.7
SMILES | STK33 kin inh | PD-1 reverse act | NOMO-1 viab
N#Cc1ccccc1NC(=O)COc1ccc(Cl)cc1Cl | 4.0 | / | /
C[C@H]1CN([C@@H](C)CO)C(=O)c2cccc(NC(=O)c3ccc(-c4nccs4)cc3)c2O[C@H]1CN(C)CC1CCCCC1 | / | -0.7 | 4.1
C[C@H]1CN([C@@H](C)CO)C(=O)Cc2cc(NC(=O)CCCN(C)C)ccc2O[C@@H]1CN(C)Cc1ccc(Oc2ccccc2)cc1 | -8.6 | / | 24.6
C[C@H]1CN([C@@H](C)CO)C(=O)c2cc(NC(=O)Nc3cccc4ccccc34)ccc2O[C@H]1CN(C)Cc1ccc(C(F)(F)F)cc1 | -1.2 | 2.3 | 0.8
OC[C@H]1O[C@@H](n2cnc3c(NCc4ccco4)ncnc32)[C@H](O)[C@@H]1O | -1.3 | / | 107.7*
Cc1ccc(S(=O)(=O)N(C)C[C@H]2OCCCC[C@@H](C)Oc3ccc(NS(=O)(=O)c4ccccc4)cc3C(=O)N([C@H](C)CO)C[C@@H]2C)cc1 | 5.4 | -6.0 | 36.2
COc1ccc(C(=O)NC(c2ccc(OC)c(OC)c2)c2cc(Cl)c3cccnc3c2O)cc1 (stereo unspecified) | 5.0 | -12.6 | 121.6*
C[C@@H]1CCCCO[C@H](CN(C)Cc2ccc3c(c2)OCO3)[C@@H](C)CN([C@H](C)CO)C(=O)c2cc(NS(=O)(=O)c3ccc(Cl)cc3)ccc2O1 | 2.0 | 0.4 | 87.2*
CC(C)(C)c1ccc(OC(=O)CCN2C(=O)C3C4C=CC(C5CC45)C3C2=O)cc1 (stereo unspecified) | -5.2 | -3.4 | 28.3
COC(=O)c1ccc(NC(=O)CN(c2ccc(Br)c(C)c2)S(C)(=O)=O)cc1 | 2.0 | -0.2 | 10.8
C[C@H](CO)N1C[C@H](C)[C@H](CN(C)Cc2ccc(Cl)c(Cl)c2)Oc2c(NS(=O)(=O)c3ccc(Cl)cc3)cccc2C1=O | / | / | 109.1*
C[C@H](CO)N1C[C@H](C)[C@H](CN(C)Cc2ccc(C(=O)O)cc2)Oc2ccc(NC(=O)Nc3cccc4ccccc34)cc2CC1=O | 0.7 | 1.1 | 8.9
CC1OC(NC(=O)c2ccccc2F)C(NC(=O)c2ccccc2F)OC1C (stereo unspecified) | / | -0.1 | 9.7
COC(=O)c1ccccc1NC(=O)CSc1ncnc2sc3c(c12)CCC(C)C3 (stereo unspecified) | -3.3 | 1.2 | 16.6
C[C@@H]1CN([C@H](C)CO)C(=O)c2cccc(NC(=O)Nc3ccccc3)c2O[C@H]1CN(C)Cc1ccc(Oc2ccccc2)cc1 | / | -1.5 | 22.7
Cc1c(O)cc(O)c2c1OC(c1ccccc1)CC2=O (stereo unspecified) | 5.2 | -0.8 | 2.4
C[C@H](CO)N1C[C@H](C)[C@H](CN(C)Cc2ccc(C(=O)Nc3ccccc3N)cc2)Oc2c(NS(=O)(=O)c3ccc(Cl)cc3)cccc2C1=O | / | -0.9 | 120.6*
COc1ccc(NC(=O)Nc2cccc3c2O[C@@H](CN(C)Cc2ccc(C(F)(F)F)cc2)[C@H](C)CN([C@@H](C)CO)C3=O)cc1 | / | -4.4 | 98.2*
C[C@@H]1CN([C@@H](C)CO)C(=O)c2cc(NC(=O)Nc3ccc(F)cc3)ccc2O[C@@H]1CN(C)Cc1ccc(-c2ccccc2)cc1 | / | -1.3 | 115.4*
O=C(CSc1nc2ccc([N+](=O)[O-])cc2[nH]1)Nc1cc(C(F)(F)F)cc(C(F)(F)F)c1 | -9.1 | -11.7 | 129.8*
COc1ccc2c(C)nc(Nc3nc(C)cc(=O)[nH]3)nc2c1 | 2.4 | -1.1 | 116.9*
O=C(CSc1nnc(-c2cccc3ccccc23)n1-c1ccccc1)NC1CC1 | -5.3 | 0.5 | 1.4
COc1ccc(/C=C2/C(=O)C(C)(C(C)C)CCC2C)cc1 (stereo unspecified) | / | 0.8 | 93.8*
C[C@H](CO)N1C[C@H](C)[C@@H](CN(C)S(=O)(=O)c2ccc(Cl)cc2)Oc2c(NC(=O)c3ccc(-c4nccs4)cc3)cccc2C1=O | / | -2.0 | 22.5
